Screening results as filed in PubChem.
Compounds with a hit are over-represented: about 2.9% of the library has one in this group of screens.
MRP-1 activ = H69AR viability gain despite doxorubicin, primary screen, MRP-1 activator project, H69AR cells, CellTiter-Glo; viability rescue; viability increase, % at 10 µM; hit rate 0.61% among 140,000;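 active means viability gain under doxorubicin at or above a set limit, the compound median plus 3 SD, cut at about 4.7% in these data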;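 further: MRP-1 overexpressing cells given doxorubicin 25 µM after compound pretreatment; 18-22 h compound pretreatment then 72 h with doxorubicin before readout; 0% = doxorubicin-only wells and 100% = vehicle-treated cells without doxorubicin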
ERb coact inh = inhibitors of ERβ-SRC1 coactivator interaction, primary screen, biochemical, TR-FRET, ERβ LBD, SRC-1 peptide | inhibition, % at 25.6 µM | hit rate 1.3% among 86,000 | Estrogen receptor beta (Homo sapiens), Q92731 | TR-FRET ER-beta LBD / SRC1-Cy5 peptide binding; receptor agonist-loaded with 1 µM estradiol | AID 633, 2007;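 active means compounds whose percent inhibition of the receptor-coactivator binding signal exceeds about 50% in the single-dose screen, limit read from the data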;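 further: 0% = receptor plus peptide wells without compound and 100% = peptide-only wells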
Target sequence (Q92731 whole entry, looked up, the tested form may be a part): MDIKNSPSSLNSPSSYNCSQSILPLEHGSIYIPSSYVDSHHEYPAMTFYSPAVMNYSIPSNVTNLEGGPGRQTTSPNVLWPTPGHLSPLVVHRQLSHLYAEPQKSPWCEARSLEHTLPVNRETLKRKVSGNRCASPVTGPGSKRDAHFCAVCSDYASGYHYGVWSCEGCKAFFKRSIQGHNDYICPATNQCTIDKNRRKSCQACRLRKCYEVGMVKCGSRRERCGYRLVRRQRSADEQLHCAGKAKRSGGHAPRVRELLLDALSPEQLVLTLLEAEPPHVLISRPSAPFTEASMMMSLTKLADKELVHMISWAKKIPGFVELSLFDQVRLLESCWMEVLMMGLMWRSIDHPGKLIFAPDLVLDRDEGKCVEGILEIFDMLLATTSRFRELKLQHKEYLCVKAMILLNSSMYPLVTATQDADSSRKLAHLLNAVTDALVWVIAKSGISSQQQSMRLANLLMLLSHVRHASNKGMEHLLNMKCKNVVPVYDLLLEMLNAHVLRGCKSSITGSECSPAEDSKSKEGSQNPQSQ
MRP resist rev = reversal of MRP1-mediated doxorubicin resistance, primary screen, H69AR cells, doxorubicin co-treatment; H69AR cells + 2 uM doxorubicin, CellTiter-Glo, 72 h; hit rate 0.04% among 85,000; AID 602, 2007; differential viability (reversal), % at 10 µM;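 active means viability drop by adding the cancer drug above about 55%, with treated viability meeting a 40% cutoff, limit read from the data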;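 further: viability without doxorubicin minus viability with 2 µM doxorubicin for each compound; larger differential means the compound sensitizes cells more to doxorubicin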
Smad3 inh = Smad3/FoxH1 peptide binding inhibitors, primary screen, biochemical, TR-FRET; Mothers against decapentaplegic homolog 3 (Homo sapiens), P84022; TR-FRET Smad3/Dy647-FoxH1 peptide binding, europium anti-His; inhibition, % at 25 µM; hit rate 0.29% among 88,000;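 active means compounds that reduce the energy-transfer binding signal between the protein and its labelled peptide by more than half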;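 further: 0% = Smad3 plus labelled peptide maximal FRET and 100% = peptide-only background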
ERa coact inh = ERα–SRC-1 coactivator interaction inhibitors, primary screen, biochemical, TR-FRET, ERα LBD, estradiol-bound. Estrogen receptor (Homo sapiens), P03372. TR-FRET ER-alpha LBD / SRC-1 peptide. inhibition, % at 25.6 µM. hit rate 1.7% among 86,000; in the data active means inhibition above about 50%;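 further: 0% = receptor plus peptide control and 100% = peptide only without receptor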
ERa SRC1 pot = enhancers of ERα–SRC-1 coactivator binding, primary screen, biochemical, TR-FRET, ERα LBD, low estradiol | AID 639, 2007 | coactivator binding (% of control), % at 25.6 µM | Estrogen receptor (Homo sapiens), P03372 | hit rate 1.3% among 86,000 | TR-FRET ERalpha-LBD/SRC-Cy5 coactivator binding, 2 h; 100 = basal binding, no effect; in the data active means activity above about 200%;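 further: binding measured in presence of low estradiol as agonist stimulus; 0% = peptide alone without receptor and 100% = receptor with peptide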
* marks the source's active call; other numbers are inactive results; nt = no result given; + = active, no number; [ ] = another dose, or the depositor's remark.

SMILES	MRP-1 activ	ERb coact inh	MRP resist rev	Smad3 inh	ERa coact inh	ERa SRC1 pot
COc1ccc(Oc2nc3c(c(=O)n(C)c(=O)n3C)n2Cc2ccccc2)cc1	-1.3	0.7	-0.1	15.9	1.8	208.4*[fluorescence artefact?]
O=c1ccc(/C=C/c2ccccc2)nn1Cc1ccc(Cl)cc1Cl	1.1	9.4	14.7	2.6	-2.5	+[fluorescence artefact?]
O=c1c2ccccc2nc(CSc2nnnn2-c2ccccc2)n1-c1ccccc1Cl	-4.0	58.8*[fluorescence artefact?]	-4.5	18.6	78.4*[fluorescence artefact?]	97.5
O=C(CN1CCN(Cc2ccccc2)CC1)N1CCCc2c1c(=O)oc1ccc(O)cc21	-5.2	-10.2	-39.0	5.1	15.8	82.1
COC(=O)c1c(NC(=O)c2cccs2)sc2c1CCC(C)C2 (centres undefined)	-0.1	1.7	-6.9	-8.6	-7.0	152.7
CCOC(=O)N1CCN(C(=O)CSc2nc3c(c(=O)n2-c2ccccc2OC)SCC3)CC1	-4.1	-2.1	57.4*	3.2	2.5	107.9
CCC(=O)NCc1cc(-c2nn(C)c(=O)c3ccccc23)ccc1C	-4.5	-7.4	-20.9	-14.6	-3.2	115.0
CC1=C/C(=N\O)[C@H]([C@@H]2C=C(C)CC(C)(C)[C@H]2O)C(C)(C)C1	nt	nt	nt	-6.7	nt	nt
O=C(CN1CCCCC1)N1CCCc2c1c(=O)oc1ccc(OCc3ccccc3)cc21	-6.9	-5.2	24.9	1.6	0.9	326.6*[fluorescence artefact?]
COc1ccccc1-c1c(-c2ccc(OCC(=O)NN)cc2O)n[nH]c1C(F)(F)F	-2.1	nt	nt	nt	nt	nt
CC(Oc1ccc(Cl)cc1Cl)C(=O)NC1CCSC1=O (centres undefined)	12.5*	-0.9	-8.7	1.9	-5.3	96.9
CN(C)CCNS(=O)(=O)N(C)C	nt	nt	nt	2.2	nt	nt
COc1ccccc1CNC(=O)COC(=O)c1cnccn1	0.1	7.3	7.9	6.2	1.6	115.2
S=c1nc(-c2nc(=S)[nH]c3c2CCCCCCCCCC3)c2c([nH]1)CCCCCCCCCC2	nt	nt	nt	-2.0	nt	nt
Nc1ccc2nc(-c3ccc(Cl)cc3)[nH]c2c1	-6.1	43.5	-20.5	13.3	86.7*[fluorescence artefact?]	71.9
CCCCN(CCCC)S(=O)(=O)c1ccc(NC(=O)Cc2cccs2)cc1	-4.1	67.4*	0.2	2.9	67.0*[fluorescence artefact?]	61.6
CCNc1nc(NCC)n2c(SCC(=O)Nc3ccccc3[N+](=O)[O-])nnc2n1	-1.8	nt	nt	nt	nt	nt
Cc1cc2ncn(CC(=O)O)c2cc1C	nt	nt	nt	15.4	nt	nt
CCOC(=O)Cn1c(CN2CCN(c3cccc(Cl)c3)CC2)nc2c1c(=O)[nH]c(=O)n2C	-3.1	70.7*[fluorescence artefact?]	-31.0	-5.8	-3.3	123.3
OCCCNCc1ccncc1	nt	nt	nt	1.0	nt	nt
O=C1c2ccccc2C(=O)N1c1ccc(Cc2ccc(N3C(=O)c4ccccc4C3=O)cc2)cc1	nt	nt	nt	9.9	nt	nt
N#CC(C(=O)Nc1ccc(Cl)c(Cl)c1)=C1Nc2ccccc2N1	-5.5	70.0*[fluorescence artefact?]	4.8	-19.4	79.4*[fluorescence artefact?]	45.9
S=C1N[C@H](c2ccccc2)N[C@H](c2ccccc2)S1	nt	nt	nt	17.0	nt	nt
CC(C)(C)CNc1cc(N2CCCC2)ccc1[N+](=O)[O-]	4.8*	nt	nt	nt	nt	nt
CN1CCN(C(c2cccnc2)c2ccc3cccnc3c2O)CC1 (centres undefined)	-2.3	59.9*[fluorescence artefact?]	-5.1	8.2	78.2*[fluorescence artefact?]	83.2
SMILES	MRP-1 activ	ERb coact inh	MRP resist rev	Smad3 inh	ERa coact inh	ERa SRC1 pot
CO/N=C/NC(=O)NOCc1ccc(Cl)cc1Cl	-1.6	8.5	-6.6	-9.8	7.3	92.5
COc1ccc(CN=C2NC(=O)CC(C(=O)Nc3ccccc3C)S2)cc1 (centres undefined)	6.0*	nt	nt	nt	nt	nt
COC(=O)c1c(NC(=O)Cc2cccs2)sc2c1CCCC2	-0.6	73.8*	0.8	-0.1	90.0*[fluorescence artefact?]	57.1
c1ccc2oc(-c3ccc(Nc4nc(N5CCCCC5)nc(N5CCOCC5)n4)cc3)nc2c1	-0.5	27.5	-1.5	10.9	19.8	92.6
O[C@H](C[C@@H]1CCCCN1)c1ccc2c(c1)oc1ccccc12	nt	nt	nt	2.6	nt	nt
O=[N+]([O-])c1cccc(/C=N\N2CCN(Cc3ccccc3Cl)CC2)c1	4.8*	-1.4	12.9	11.4	-5.8	116.1
CCOc1[nH]c(/N=C/c2ccco2)c(C#N)c1C#N	-0.2	59.7*	-4.4	10.4	34.7	71.6
Cc1cc2c(C)c(C)c(=O)[nH]c2cc1N	-2.2	44.1	7.4	0.1	68.7*[fluorescence artefact?]	16.1
COc1cccc(Cn2nnc(C(=O)NCc3ccc(F)cc3)c2N)c1	4.8*	-10.1	6.5	-2.7	1.5	128.5
COCCNC(=O)c1cc2ncc(Br)cn2n1	-0.7	39.3	-1.9	-12.1	45.8	72.2
Cc1ccc(NC(=O)CC2SC3=NCCCN3C2=O)c(C)c1 (centres undefined)	-1.6	1.7	-0.8	-2.8	-1.3	117.7
Cc1cc2nc(-c3cccnc3SCC(=O)NCc3ccco3)[nH]c2cc1C	-2.6	60.2*	-7.4	6.6	68.6*[fluorescence artefact?]	65.0
COc1ccc(CNc2nc3c(c(=O)n(Cc4ccc(Br)cc4)c(=O)n3C)n2C)cc1	5.2*	4.3	-0.3	-0.5	12.3	107.0
Cn1c(=O)n(CCc2ccccc2)c(=O)c2c1nc1n2CCN1c1ccccc1	nt	-6.2	-7.2	-0.3	2.9	148.9
O=C1C2C3CCC(C3)C2C(=O)N1Cc1ccccc1 (centres undefined)	-1.2	nt	nt	nt	nt	nt
Cc1cc(C(=O)Nc2nnc(C(F)(F)F)s2)no1	5.5*	10.6	2.8	-0.1	-6.3	99.2
Oc1ccc(Cc2cc(Cl)cc(Cl)c2O)cc1Cl	nt	nt	nt	7.6	nt	nt
O=C(N[C@]1(C(=O)O)C[C@H]1c1ccccc1)c1ccccc1	nt	nt	nt	8.3	nt	nt
CC[C@H](CN(C)C)C(=O)c1ccco1	nt	nt	nt	-10.2	nt	nt
CSc1ncccc1C(=O)Nc1nc2c(C)cccc2s1	0.8	nt	nt	nt	nt	nt
Cc1ccc(C2=C(Cl)C(=O)C(c3ccc(C)cc3)=C(Cl)C2=O)cc1	nt	nt	nt	52.2*	nt	nt
COc1cccc(-n2c(=O)[nH]cc(C(=O)Nc3ccc(NC(C)=O)cc3)c2=O)c1	-0.2	10.8	13.8	6.2	-4.1	78.1
COc1ccc(NC(=O)COC(=O)c2ccc(N3CCCC3=O)cc2)cc1OC	0.0	-7.6	12.6	-10.3	-3.0	123.8
O=C1NC(=O)C2(COC(c3ccccc3Cl)OC2)S1 (centres undefined)	7.2*	nt	nt	nt	nt	nt
C=CCn1c(Cc2c[nH]c3ccccc23)nnc1SCC(=O)NCc1ccccc1	-1.2	9.2	-17.7	9.0	-1.0	109.7
O=C1CC(N2CCN(c3nc4ccccc4s3)CC2)C(=O)N1c1ccc(F)cc1 (centres undefined)	4.9*	5.0	-1.3	-18.7	0.1	91.4
